Test results as given in PubChem BioAssay AID1159580 (chemical genetic matrix, 2015).
About 2,000 (36%) of roughly 5,500 compounds were called active. Not shown: some 18% with an inconclusive outcome. Cut-off read from the data, not from the text of the source: active = normalized growth mostly below about 0.91 (no sharp cut-off); inconclusive = no clear call, values can overlap the other calls; inactive = mostly above about 0.92. The list shows a part of the results.

Experiment: chemical genetic growth profiling, strain panel (AID 1159580);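 note: tested at 20 µM; growth read once vehicle control cultures reached saturation at 30 °C; 1 = growth at the plate median or of vehicle wells; lower values mean less growth of the strain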
Settings: growth OD

Measured: normalized growth

CN1CCC[C@@H]1CCO[C@](C)(c1ccccc1)c1ccc(Cl)cc1
active: S. cerevisiae deletion strains, locus YLR039C, strain RIC1, active compounds read low 1.41 [resistant] | S. cerevisiae deletion strains, locus YLR262C, strain YPT6, active compounds read low 1.46 [resistant] | S. cerevisiae deletion strains, locus YLR342W, strain FKS1, active compounds read low 0.893 | S. cerevisiae deletion strains, locus YLR418C, strain cdc73, active compounds read low 0.682 | S. cerevisiae deletion strains, locus YNL071W, strain lat1, active compounds read low 0.888 | S. cerevisiae deletion strains, locus YNL209W, strain ssb2, active compounds read low 0.877 | S. cerevisiae deletion strains, locus YNL248C, strain rpa49, active compounds read low 0.836 | S. cerevisiae deletion strains, locus YOL006C, strain TOP1, active compounds read low 0.417 | S. cerevisiae deletion strains, locus YOR270C, strain vph1, active compounds read low 0.616
inactive: S. cerevisiae deletion strains, locus YJR075W, strain HOC1, active compounds read low 0.92 | S. cerevisiae deletion strains, locus YKL009W, strain mrt4, active compounds read low 0.977 | S. cerevisiae deletion strains, locus YKL068W, active compounds read low 0.992 | S. cerevisiae deletion strains, locus YKL085W, strain MDH1 (second series), active compounds read low 0.995 | S. cerevisiae deletion strains, locus YKL085W, strain MDH1, active compounds read low 0.995 | S. cerevisiae deletion strains, locus YKL160W, strain elf1, active compounds read low 0.977 | S. cerevisiae deletion strains, locus YKL190W, strain CNB1, active compounds read low 0.977 | S. cerevisiae deletion strains, locus YKR001C, strain vps1, active compounds read low 1.02 | S. cerevisiae deletion strains, locus YKR026C, strain gcn3, active compounds read low 1.02 | S. cerevisiae deletion strains, locus YKR091W, strain srl3, active compounds read low 1 | S. cerevisiae deletion strains, locus YLL001W, strain dnm1, active compounds read low 0.946 | S. cerevisiae deletion strains, locus YLL026W, active compounds read low 0.988 | S. cerevisiae deletion strains, locus YLL041C, strain sdh2, active compounds read low 0.992 | S. cerevisiae deletion strains, locus YLR027C, strain aat2, active compounds read low 0.98 | S. cerevisiae deletion strains, locus YLR058C, strain SHM2, active compounds read low 0.994 | S. cerevisiae deletion strains, locus YLR102C, strain apc9, active compounds read low 0.997 | S. cerevisiae deletion strains, locus YLR113W, strain HOG1, active compounds read low 0.969 | S. cerevisiae deletion strains, locus YLR221C, strain rsa3, active compounds read low 0.932 | S. cerevisiae deletion strains, locus YLR258W, strain gsy2, active compounds read low 0.977 | S. cerevisiae deletion strains, locus YLR262C, strain YPT6 (second series), active compounds read low 1.07 | S. cerevisiae deletion strains, locus YLR268W, strain sec22, active compounds read low 0.929 | S. cerevisiae deletion strains, locus YLR320W, strain mms22, active compounds read low 0.878 | S. cerevisiae deletion strains, locus YLR330W, strain CHS5, active compounds read low 1.02 | S. cerevisiae deletion strains, locus YLR342W, strain FKS1 (second series), active compounds read low 0.834 | S. cerevisiae deletion strains, locus YLR357W, strain rsc2, active compounds read low 1.01 | S. cerevisiae deletion strains, locus YLR370C, strain arc18, active compounds read low 0.966 | S. cerevisiae deletion strains, locus YLR371W, strain rom2, active compounds read low 0.994 | S. cerevisiae deletion strains, locus YLR384C, strain iki3, active compounds read low 1.01 | S. cerevisiae deletion strains, locus YML016C, strain PPZ1, active compounds read low 1.02 | S. cerevisiae deletion strains, locus YML032C, strain rad52, active compounds read low 0.98 | S. cerevisiae deletion strains, locus YML120C, strain ndi1, active compounds read low 1 | S. cerevisiae deletion strains, locus YML124C, strain tub3, active compounds read low 0.994 | S. cerevisiae deletion strains, locus YMR058W, strain fet3, active compounds read low 0.953 | S. cerevisiae deletion strains, locus YMR078C, strain ctf18, active compounds read low 0.993 | S. cerevisiae deletion strains, locus YMR125W, strain sto1, active compounds read low 0.96 | S. cerevisiae deletion strains, locus YMR129W, active compounds read low 0.99 | S. cerevisiae deletion strains, locus YMR205C, strain PFK2, active compounds read low 0.955 | S. cerevisiae deletion strains, locus YMR223W, strain ubp8, active compounds read low 0.964 | S. cerevisiae deletion strains, locus YMR231W, strain pep5, active compounds read low 1.01 | S. cerevisiae deletion strains, locus YMR263W, strain SAP30, active compounds read low 0.976 | S. cerevisiae deletion strains, locus YMR307W, strain GAS1, active compounds read low 0.92 | S. cerevisiae deletion strains, locus YNL067W, strain RPL9B, active compounds read low 0.971 | S. cerevisiae deletion strains, locus YNL128W, strain TEP1, active compounds read low 0.898 | S. cerevisiae deletion strains, locus YNL153C, strain GIM3, active compounds read low 1 | S. cerevisiae deletion strains, locus YNL183C, strain NPR1, active compounds read low 0.918 | S. cerevisiae deletion strains, locus YNL233W, strain BNI4, active compounds read low 0.978 | S. cerevisiae deletion strains, locus YNL250W, strain rad50, active compounds read low 0.986 | S. cerevisiae deletion strains, locus YNL271C, strain bni1, active compounds read low 0.986 | S. cerevisiae deletion strains, locus YNL298W, strain CLA4, active compounds read low 0.988 | S. cerevisiae deletion strains, locus YNL307C, strain MCK1, active compounds read low 0.96 | S. cerevisiae deletion strains, locus YNL322C, strain KRE1 (second series), active compounds read low 1.02 | S. cerevisiae deletion strains, locus YNL322C, strain KRE1, active compounds read low 1.01 | S. cerevisiae deletion strains, locus YNR049C, strain mso1, active compounds read low 1.01 | S. cerevisiae deletion strains, locus YNR052C, strain pop2, active compounds read low 0.971 | S. cerevisiae deletion strains, locus YOL012C, strain htz1 0.791 | S. cerevisiae deletion strains, locus YOL147C, strain pex11, active compounds read low 0.999 | S. cerevisiae deletion strains, locus YOR001W, strain rrp6, active compounds read low 0.951 | S. cerevisiae deletion strains, locus YOR061W, strain CKA2, active compounds read low 1.01 | S. cerevisiae deletion strains, locus YOR069W, strain VPS5, active compounds read low 1 | S. cerevisiae deletion strains, locus YOR070C, strain gyp1, active compounds read low 0.974 | S. cerevisiae deletion strains, locus YOR080W, strain dia2, active compounds read low 0.994 | S. cerevisiae deletion strains, locus YOR083W, strain WHI5, active compounds read low 0.93 | S. cerevisiae deletion strains, locus YOR106W, strain vam3, active compounds read low 0.914 | S. cerevisiae deletion strains, locus YOR136W, strain idh2, active compounds read low 0.991 | S. cerevisiae deletion strains, locus YOR144C, strain elg1, active compounds read low 1 | S. cerevisiae deletion strains, locus YOR184W, strain ser1, active compounds read low 0.999 | S. cerevisiae deletion strains, locus YOR231W, strain MKK1, active compounds read low 0.991 | S. cerevisiae deletion strains, locus YOR265W, strain rbl2, active compounds read low 0.998 | S. cerevisiae deletion strains, locus YOR290C, strain snf2, active compounds read low 0.957 | S. cerevisiae deletion strains, locus YOR316C, strain cot1, active compounds read low 0.993 | S. cerevisiae deletion strains, locus YPL051W, strain arl3, active compounds read low 0.94 | S. cerevisiae deletion strains, locus YPL055C, strain LGE1, active compounds read low 0.782 | S. cerevisiae deletion strains, locus YPL078C, strain atp4, active compounds read low 0.916 | S. cerevisiae deletion strains, locus YPL106C, strain sse1, active compounds read low 1.02 | S. cerevisiae deletion strains, locus YPL240C, strain hsp82, active compounds read low 0.992 | S. cerevisiae deletion strains, locus YPL241C, strain CIN2, active compounds read low 0.999 | S. cerevisiae deletion strains, locus YPL256C, strain CLN2, active compounds read low 0.979 | S. cerevisiae deletion strains, locus YPR119W, strain clb2, active compounds read low 0.998 | S. cerevisiae deletion strains, locus YPR141C, strain kar3, active compounds read low 0.997 | S. cerevisiae deletion strains, locus YPR163C, strain tif3, active compounds read low 0.975 | S. cerevisiae deletion strains, locus YPR167C, strain met16, active compounds read low 0.991 | S. cerevisiae deletion strains, strain wtn01, active compounds read low 0.959 | S. cerevisiae strains, strain wild type, active compounds read low 0.99
